PubChem BioAssay AID1159580 (chemical genetic matrix, 2015)
Where “and” joins values, the source holds several entries; their conditions need not be identical. Equal values may be shown once. Out of some 5,500 compounds screened, about 2,000 (36%) were called active. Not shown: some 18% with an inconclusive outcome. No stated cut-off is given here; in the data, active means normalized growth mostly below about 0.91 (no sharp cut-off); inconclusive means no clear call, values can overlap the other calls; inactive means mostly above about 0.92. Some of the results follow.

Assay: chemical genetic growth profiling, strain panel (AID 1159580);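 further: tested at 20 µM; growth read once vehicle control cultures reached saturation at 30 °C; 1 = growth at the plate median or of vehicle wells; lower values mean less growth of the strain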
Settings: S. cerevisiae deletion strains, growth OD

Measured: normalized growth

COC(=O)C[C@H]1C(C)(C)[C@@H](O)[C@@H]2CC3=C4CC(O)O[C@@H](c5ccoc5)[C@]4(C)CCC3[C@@]1(C)C2=O (some centres not stated)
inactive: locus YAL013W, strain DEP1, hits give low values 1.01 | locus YAL021C, strain ccr4, hits give low values 1.01 | locus YAL026C, strain drs2, hits give low values 1.06 | locus YAL030W, strain snc1, hits give low values 1.03 | locus YBL061C, strain skt5, hits give low values 1.03 | locus YBR009C, strain hhf1, hits give low values 1.02 | locus YBR021W, strain FUR4, hits give low values 1.07 | locus YBR023C, strain chs3, hits give low values 1 | locus YBR171W, strain sec66, hits give low values 1.05 | locus YBR229C, strain ROT2, hits give low values 1 | locus YBR231C, strain swc5, hits give low values 1.03 | locus YBR279W, strain paf1, hits give low values 1.03 | locus YCL011C, strain gbp2, hits give low values 1 | locus YCL016C, strain dcc1, hits give low values 0.99 | locus YCL029C, strain bik1, hits give low values 0.99 | locus YCL069W, strain vba3, hits give low values 1.01 | locus YCR088W, strain abp1, hits give low values 1.02 | locus YDL005C, strain med2, hits give low values 1.03 | locus YDL035C, strain GPR1, hits give low values 1.03 | locus YDL040C, strain nat1, hits give low values 1.02 | locus YDL074C, strain BRE1, hits give low values 1.01 | locus YDL101C, strain DUN1, hits give low values 1 | locus YDL134C, strain PPH21, hits give low values 0.978 | locus YDL185W, strain tfp1, hits give low values 0.962 | locus YDL192W, strain arf1, hits give low values 0.989 | locus YDR001C, strain nth1, hits give low values 1.02 | locus YDR069C, strain doa4, hits give low values 1.02 | locus YDR101C, strain arx1, hits give low values 0.999 | locus YDR137W, strain rgp1, hits give low values 1.01 | locus YDR159W, strain sac3, hits give low values 1.09 | locus YDR162C, strain NBP2, hits give low values 0.987 | locus YDR195W, strain ref2 1.01 | locus YDR297W, strain sur2, hits give low values 1.03 | locus YDR318W, strain mcm21, hits give low values 0.991 | locus YDR334W, strain swr1, hits give low values 1.03 | locus YDR335W, strain msn5, hits give low values 1.01 | locus YDR388W, hits give low values 0.984 | locus YDR392W, strain spt3, hits give low values 0.938 | locus YDR502C, strain sam2, hits give low values 0.981 | locus YEL003W, strain gim4, hits give low values 1.05 | locus YEL037C, strain rad23, hits give low values 1.03 | locus YEL061C, strain CIN8 (second series), hits give low values 1.02 | locus YEL061C, strain CIN8, hits give low values 1.01 | locus YER015W, strain faa2, hits give low values 1.01 | locus YER016W, strain bim1, hits give low values 1.02 | locus YER110C, hits give low values 0.98 | locus YER111C, strain swi4, hits give low values 1.03 | locus YER155C, strain BEM2 (second series), hits give low values 1.08 | locus YER155C, strain BEM2, hits give low values 0.998 | locus YER167W, strain BCK2, hits give low values 1.01 | locus YFR010W, strain ubp6, hits give low values 1.05 | locus YGL078C, strain dbp3, hits give low values 0.97 | locus YGL086W, strain mad1, hits give low values 1.02 | locus YGL167C, strain pmr1, hits give low values 1.02 | locus YGL173C, strain kem1, hits give low values 1.06 | locus YGL227W, strain vid30, hits give low values 1.03 | locus YGL240W, strain doc1, hits give low values 1.04 | locus YGL248W, strain PDE1, hits give low values 1.01 | locus YGL253W, strain hxk2, hits give low values 1.04 | locus YGR078C, strain PAC10, hits give low values 0.985 | locus YGR135W, strain pre9, hits give low values 0.95 | locus YGR229C, strain SMI1, hits give low values 1.04 | locus YGR252W, strain gcn5, hits give low values 0.981 | locus YHR013C, strain ard1, hits give low values 1.01 | locus YHR027C, strain rpn1, hits give low values 1.02 | locus YHR030C, strain SLT2, hits give low values 1.01 | locus YHR079C, strain IRE1 (second series), hits give low values 0.984 | locus YHR079C, strain IRE1, hits give low values 1.01 | locus YHR094C, strain hxt1, hits give low values 0.979 | locus YHR129C, strain ARP1, hits give low values 1 | locus YHR142W, strain chs7, hits give low values 0.994 | locus YHR200W, strain rpn10, hits give low values 0.996 | locus YIL066C, strain RNR3, hits give low values 1.02 | locus YIL073C, strain SPO22, hits give low values 0.916 | locus YIL125W, strain kgd1, hits give low values 0.987 | locus YIR030C, strain dcg1, hits give low values 0.976 | locus YJL092W, strain hpr5, hits give low values 1.03 | locus YJL095W, strain BCK1 (second series), hits give low values 1.02 | locus YJL095W, strain BCK1, hits give low values 0.977 and 1.02 | locus YJL115W, strain asf1, hits give low values 1.03 | locus YJL129C, strain trk1, hits give low values 1 | locus YJL134W, strain LCB3, hits give low values 1 | locus YJL154C, strain vps35, hits give low values 1.02 | locus YJL164C, strain tpk1, hits give low values 1.01 | locus YJL166W, strain qcr8, hits give low values 1.03 | locus YJL168C, strain set2, hits give low values 0.991 | locus YJL187C, strain SWE1 (second series), hits give low values 0.987
